From PubChem BioAssay
This is a sample that favours compounds with a hit; in the whole collection about 19% have one here.
DT40 TDP1 CPT – growth inhibition of DT40 Tdp1-/-;hTDP1 cells with camptothecin (screen for TDP1 inhibitors) | chicken DT40 Tdp1-/-;hTDP1 cells + 20 nM CPT, ATP luminescence, 48 h | Potency, µM (titrated, usually from 46.2 µM), inactives show top-dose activity change, negative = growth inhibition, usual class: inhibitors | actives 12% (n = 420,000); further: nearly all actives have a fitted effect of over 55% in size
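Chicken DT40 Tdp1-/- cells complemented with human TDP1, 400 cells/well, exposed to compounds plus 20 nM camptothecin for at least 48 h at 37 C; viability read as ATP content by CellTiter-Glo luminescence.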
Gal4-VP16 FLuc – inhibits Gal4-VP16 luciferase reporter, ROR gamma counter-screen | Drosophila S2 Gal4-VP16 UAS-luciferase, luminescence, 20 h | Potency, µM (top dose mostly 53.6 µM), without a hit: top-dose activity, negative = inhibition, hits mostly inhibitors | actives 3.5% (n = 310,000);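 further: Gal4-VP16 expression switched on by copper sulfate through the metallothionein promoter; nearly all actives have a fitted effect of over 50% in size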
RORgamma inh – blocks mouse ROR gamma transcriptional activity; actives 5.4% (n = 310,000); Potency, µM (doses to about 53.6 µM), without a hit: at the highest dose activity change, negative = inhibition, usual class: inhibitors; P51450; Drosophila S2 Gal4-RORgamma UAS-luciferase reporter, 20 h; further: nearly all actives have a fitted effect of over 60% in size
Target sequence (P51450 whole entry, looked up, the tested form may be a part): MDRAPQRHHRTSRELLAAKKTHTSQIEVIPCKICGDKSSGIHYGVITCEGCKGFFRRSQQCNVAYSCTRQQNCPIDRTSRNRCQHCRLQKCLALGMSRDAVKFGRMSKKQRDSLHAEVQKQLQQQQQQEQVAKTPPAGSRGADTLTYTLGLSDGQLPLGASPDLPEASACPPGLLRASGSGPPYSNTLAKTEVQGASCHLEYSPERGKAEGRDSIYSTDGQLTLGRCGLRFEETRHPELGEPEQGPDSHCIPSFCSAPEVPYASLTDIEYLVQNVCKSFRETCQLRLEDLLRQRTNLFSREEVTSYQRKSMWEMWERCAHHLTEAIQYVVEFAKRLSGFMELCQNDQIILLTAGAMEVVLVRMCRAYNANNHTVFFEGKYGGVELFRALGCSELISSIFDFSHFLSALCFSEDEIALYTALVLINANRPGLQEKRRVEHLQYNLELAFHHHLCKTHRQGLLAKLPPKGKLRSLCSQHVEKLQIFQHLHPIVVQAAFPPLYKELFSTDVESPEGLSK
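ROR gamma transcriptional activity was tracked as Gal4-UAS luciferase output in stably transfected Drosophila Schneider cells, with compound added 1 hr before 700 uM copper sulfate induction and a 20 hr ambient-temperature incubation.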
TDP1 block – inhibitors of human tyrosyl-DNA phosphodiesterase TDP1. Q9NUW8. actives 0.28% (n = 350,000). AID 485290. Potency, µM (highest dose often 130 µM), for the others: top-dose activity change, negative = inhibition, most hits filed as inhibitors. recombinant TDP1, AlphaScreen DNA substrate cleavage; further: nearly all actives have a fitted effect of over 40% in size
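Recombinant human Tdp1 (E. coli-expressed, 1 nM final) preincubated with compounds 15 min at room temperature, then 5'-biotin/3'-phosphotyrosine-FITC DNA substrate (15 nM final) added for 5 min. AlphaScreen beads (10 ug/ml final) added 10 min; cleavage lowers signal.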
DT40 TDP1 no CPT – qHTS for Inhibitors of human tyrosyl-DNA phosphodiesterase 1 (TDP1): qHTS in cells in absence of CPT. DT40 Tdp1-/- hTDP1 cells, no CPT, ATP luminescence, 48 h. Potency, µM (doses to about 46.2 µM), without a hit: top-dose activity change, negative = growth inhibition, hits mostly inhibitors. actives 15% (n = 420,000). AID 686978, 2013; further: nearly all actives have a fitted effect of over 55% in size
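Seeded 400 DT40-hTDP1 cells/well (vehicle DMSO, no 20 nM CPT); pinned compounds; ≥48 hr at 37 °C; CellTiter-Glo luminescence as viability measure.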
Active calls of the source: *; [ ] = dose if it differs, or a comment. The call rests on the fitted dose curve; in most records, active means well fitted curve in the direction sought with a large enough effect; inconclusive means small, poorly fitted or top-dose-only effect, or another doubt; inactive means no such curve, though single readings can be large; an effect the other way counts as inactive or inconclusive. On the % scale 0 is the no-effect control and ±100 the full control effect; potency means the concentration at half of the fitted maximal effect.

`CN(C)C(=O)COc1ccccc1C(=O)OCC(=O)Nc1ccc(Oc2ccc(Br)cc2)cc1` gave DT40 TDP1 CPT inconclusive and DT40 TDP1 no CPT 11.2µM*.
Screening CCCc1nc2ccccc2c(C(=O)OCC(=O)Nc2ccc(S(=O)(=O)N3CCOCC3)cc2)c1CC returned DT40 TDP1 CPT 16.4µM*, Gal4-VP16 FLuc -26.8%, RORgamma inh inconclusive, TDP1 block 3.0% and DT40 TDP1 no CPT 16.4µM*.
For O=C(NC(=S)Nc1ccc(F)cc1)C1CCCCC1 the results were DT40 TDP1 CPT -8.9%, Gal4-VP16 FLuc 10µM*, RORgamma inh 8.91µM*, TDP1 block 1.9% and DT40 TDP1 no CPT 6.4%.
Screening C=CCSc1nc2ccccc2c(=O)n1Cc1ccccc1 returned DT40 TDP1 CPT 22.6%, Gal4-VP16 FLuc 3.7%, RORgamma inh -5.0%, TDP1 block 0.0% and DT40 TDP1 no CPT -10.1%.
`CC(=O)c1c2c3c(c(Br)ccc3n(C)c1=O)C(=O)c1ccccc1-2` gave DT40 TDP1 CPT inconclusive, Gal4-VP16 FLuc -7.9%, RORgamma inh -36.3%, TDP1 block 6.6% and DT40 TDP1 no CPT 23.1µM*.
For CSc1nnc(-c2sc3cc(C(F)(F)F)cnc3c2-c2cccnc2)n1C the results were DT40 TDP1 CPT inconclusive, Gal4-VP16 FLuc -0.4%, RORgamma inh -20.0%, TDP1 block 7.0% and DT40 TDP1 no CPT 16.4µM*.
`CC(C)(C)Nc1nc(Cl)nc(NC(C)(C)C)n1` gave DT40 TDP1 CPT -21.1%, Gal4-VP16 FLuc -5.7%, RORgamma inh -14.3%, TDP1 block -3.5% and DT40 TDP1 no CPT -15.7%.
Screening Cc1ccc2c(c1)-c1[nH]c(=S)ncc1CS2 returned DT40 TDP1 CPT inconclusive, Gal4-VP16 FLuc -13.4%, RORgamma inh 2.24µM* and DT40 TDP1 no CPT 18.4µM*.
CO[C@H]1[C@H](NC(=O)c2ccco2)c2ccccc2C12CCN(Cc1ccc3cccc(F)c3n1)CC2 was read as DT40 TDP1 CPT -1.5%[9.04 µM] and DT40 TDP1 no CPT inconclusive.
`Cc1ccc(NC(=O)CS(=O)CC(=O)N2CCN(c3ccccc3)CC2)cc1` (stereo not given) gave DT40 TDP1 CPT -2.1%, Gal4-VP16 FLuc 5.2%, RORgamma inh -7.1%, TDP1 block 13.0% and DT40 TDP1 no CPT -18.8%.
For CN1CCc2sc(NC(=O)Cc3ccccc3)c(C(=O)Nc3ccc(Cl)cc3)c2C1 the results were TDP1 block -5.6%.
For Clc1ccccc1/C=C/C=N/Nc1nc(N2CCOCC2)nc(N2CCOCC2)n1 the results were DT40 TDP1 CPT 23.1µM*, Gal4-VP16 FLuc 8.8%, RORgamma inh -11.6%, TDP1 block 6.0% and DT40 TDP1 no CPT 23.1µM*.
For COc1cc(F)ccc1-c1cc(C(=O)Nc2ccc(NC(C)=O)cc2)[nH]n1 the results were DT40 TDP1 CPT -25.4% and DT40 TDP1 no CPT inconclusive.
CCCn1cnc2c(=O)oc3ccccc3c21 was read as DT40 TDP1 CPT -9.3%, Gal4-VP16 FLuc -7.1%, RORgamma inh -0.9%, TDP1 block -2.5% and DT40 TDP1 no CPT -13.8%.
Screening Oc1ccc(CNc2cccnc2)c2cccnc12 returned TDP1 block 4.7%.
O=C(c1ccco1)N1CCN(Cc2csc(-c3ccccc3Cl)n2)CC1 was read as DT40 TDP1 CPT inconclusive, Gal4-VP16 FLuc -19.3%, RORgamma inh 15.6%, TDP1 block 8.9% and DT40 TDP1 no CPT 20.6µM*.
For CC(C)(C)c1ccc(OCC(O)CN2CCN(C(=O)c3ccccc3)CC2)cc1 (stereo not given) the results were DT40 TDP1 CPT 16.4µM*, TDP1 block 5.7% and DT40 TDP1 no CPT 20.6µM*.
For COc1ccc(N2CCN(C(=O)c3cc(S(=O)(=O)N4CCCCCC4)ccc3OC)CC2)cc1 the results were DT40 TDP1 CPT inconclusive, TDP1 block 2.8% and DT40 TDP1 no CPT 16.4µM*.
